Molecules are shown by their SMILES. Several values for one entry are separate records, joined by “and”; a condition that tells them apart may be missing. Identical values can stand only once. Inconclusive results are not listed. Activity calls are given as the source filed them. Unless noted, calls come from the whole dose curve; as a rule, active = well fitted curve in the direction sought with a large enough effect; inconclusive = small, poorly fitted or top-dose-only effect, or another doubt; inactive = no such curve, though single readings can be large; an effect the other way counts as inactive or inconclusive.

The record followed here is PubChem BioAssay (NCATS).

A short description of test [1]: Cell Viability - HepG2 (AID 433; calls by dose curve;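 note: potency is the fitted concentration of half-maximal effect; cells exposed to compound for 40 hours; potency for ATP loss meaning cytotoxicity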). As to conditions: qHTS. The method in brief:
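HepG2 hepatocellular carcinoma cells (1500/well) were treated with compounds for 40 h at 37 °C in complete medium; intracellular ATP was read by CellTiter-Glo luminescence. Data were normalized to DMSO and 100 uM tamoxifen, and AC50 came from Hill fits.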
On the technique in general: Quantitative high-throughput screening tests each substance at several concentrations.

Test [2] in a line: Cell Viability - Mesenchymal (AID 546).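 Note: cells exposed to compound for 40 hours before reading.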 Particulars: mesenchymal cells viability, qHTS; activity change, negative = cytotoxicity: at 91.7 µM (top of the series). A digest of the protocol:
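In this qHTS cytotoxicity format, glomerulus-derived human mesenchymal kidney cells received compound for 40 hr, then luciferase-based ATP quantitation. Concentration-response data were fitted with the Hill equation.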

A short description of test [3]: Cellular Toxicity (caspase-3) Jurkat (AID 655).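 Note: cells exposed to compound for 16 h at 37 °C before reading.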 As to conditions: Jurkat caspase-3 activation, luminescence; caspase-3 activation: at 92.2 µM (top of the series), DMSO = 0%, tamoxifen = 100%. A digest of the protocol:
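Jurkat cells (5000/well) in complete medium were treated with compounds for 16 hr at 37 °C, then Caspase-Glo 3/7 luminescence was read after 20 min at room temperature. Data normalized to DMSO (basal) and 100 uM tamoxifen (100%); AC50 from Hill fit.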

The nature of test [4]: Cell Viability - LYMP1-002 - Assay at 16 hr (AID 948).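 Note: 0% = DMSO alone and full effect = 92 µM tetraoctylammonium bromide.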 Particulars: LYMP1-002 lymphoblastoid cell viability; series mostly up to 92.2 µM. A digest of the protocol:
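Human lymphoblastoid cells (LYMP1-002), 2500/well, were preincubated 5 hr at 37 C, then exposed to compounds for 16 hr at 37 C in complete medium. Cellular ATP was read by CellTiter-Glo luminescence after 30 min at room temperature; AC50 from Hill fits.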

Test [5] can be described thus: Cell Viability - LYMP2-003 (AID 965).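 Note: cells exposed to compounds for 24 h before reading; 0% = DMSO only and full effect = 92 µM tetraoctylammonium bromide; nearly all actives have a fitted effect of over 50% in size.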 Particulars: LYMP2-003 lymphoblastoid cell viability; series mostly up to 92.2 µM. A digest of the protocol:
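Human lymphoblastoid cells (2500/well) were pre-incubated 5 hr at 37 C, then exposed to compounds over a concentration range for 24 hr at 37 C. Intracellular ATP was read by CellTiter-Glo luminescence; AC50 came from Hill-equation fits.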

Test [6] in a line: Cell Viability - LYMP2-011 (AID 969).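 Note: 0% = DMSO only and full inhibition = 92 µM tetraoctylammonium bromide; nearly all actives have a fitted effect of over 60% in size.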 As to conditions: LYMP2-011 lymphoblastoid cells viability; series mostly up to 92.2 µM. A digest of the protocol: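 In this qHTS cytotoxicity format, compounds are tested across concentrations on human lymphoblastoid cells in complete medium for 24 hours at 37 C. Viability is taken as cellular ATP measured by luciferase luminescence.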
The nature of test [7]: Cell Viability - LYMP2-013 (AID 970).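 Note: 0% = DMSO only and full inhibition = tetraoctylammonium bromide control; nearly all actives have a fitted effect of over 55% in size.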 As to conditions: LYMP2-013 lymphoblastoid cells viability; series mostly up to 92.2 µM. The method in brief:
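Cytotoxicity is scored as a concentration-dependent drop in intracellular ATP in human lymphoblastoid cells after 24 hr compound exposure at 37 C. ATP is quantified by luciferase luminescence, and AC50 values come from Hill-equation modeling.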

A short description of test [8]: Cell Viability - LYMP2-021 (AID 974).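 Note: compound exposure lasts 24 hours at 37 °C; % is set by controls: 0 for no effect and ±100 for the full control effect; nearly all actives have a fitted effect of over 55% in size.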 Particulars: LYMP2-021 lymphoblastoid cells viability; series mostly up to 92.2 µM. The method in brief:
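Loss of cellular ATP, measured with a luciferase-based CellTiter-Glo readout, serves as the toxicity signal in human lymphoblastoid cells treated for 24 hours at 37 C. Potency is reported as AC50 from a standard Hill model.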

Test [9] in a line: Cell Viability - LYMP2-002 (AID 977).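 Note: compound exposure lasted 24 h at 37 °C; plate controls were DMSO only for no effect and 92 µM tetraoctylammonium bromide for full effect.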 Particulars: LYMP2-002 lymphoblastoid cell viability, qHTS; series mostly up to 92.2 µM. A digest of the protocol: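 In this qHTS viability screen, 2500 human lymphoblastoid cells per well receive compound for 24 hr at 37 C, and luciferase-based ATP luminescence gives the viability signal. Tetraoctylammonium bromide serves as positive control.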

Test [10] can be described thus: Cell Viability - LYMP2-008 (AID 980). Note: % is set by controls: 0 for no effect and ±100 for the full control effect; nearly all actives have a fitted effect of over 60% in size. Particulars: LYMP2-008 lymphoblastoid cell viability, qHTS; series mostly up to 92.2 µM. The method in brief: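 Cells seeded at 2500/well and rested 5 hr at 37 C; compounds added over a concentration range and incubated 24 hr at 37 C; CellTiter-Glo added, 30 min at room temperature; luminescence read and AC50 fitted with Hill model.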

Test [11] can be described thus: Cell Viability - LYMP2-012 (AID 982).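 Note: cellular ATP by luciferase luminescence where a drop means cytotoxicity; cells exposed to compound for one day before reading; 0% = DMSO only and full loss = 92 µM tetraoctylammonium bromide; nearly all actives have a fitted effect of over 55% in size.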 As to conditions: LYMP2-012 lymphoblastoid cell viability qHTS; series mostly up to 92.2 µM.
Test [12] is described as follows: Cell Viability - LYMP2-014 (AID 983).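 Note: plate controls were DMSO only for no effect and 92 µM tetraoctylammonium bromide for full effect; nearly all actives have a fitted effect of over 50% in size.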 As to conditions: LYMP2-014 lymphoblastoid cells, viability qHTS; series mostly up to 92.2 µM. A digest of the protocol: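 Cells are plated at 2500/well and left 5 hr at 37 C. Compounds are added across a concentration range and incubated 24 hr at 37 C in complete medium. CellTiter-Glo is added, and luminescence is read after 30 min at room temperature.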

A short description of test [13]: Cell Viability - LYMP2-016 (AID 984). Note: % is set by controls: 0 for no effect and ±100 for the full control effect; nearly all actives have a fitted effect of over 55% in size. Particulars: LYMP2-016 lymphoblastoid cell viability, qHTS; series mostly up to 92.2 µM. The method in brief: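 Human lymphoblastoid cells (LYMP2-016), 2500/well in complete medium, preincubated 5 hr at 37 C, then compound-treated 24 hr at 37 C. Intracellular ATP read by CellTiter-Glo luminescence after 30 min at room temperature; AC50 from Hill-equation concentration-response fits.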

The nature of test [14]: Cell Viability - LYMP2-020 (AID 986). Particulars: series mostly up to 92.2 µM. The method in brief:
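Seed 2500 cells per well and incubate 5 hr at 37 C. Add compounds at a concentration series and incubate 24 hr at 37 C. Add CellTiter-Glo, wait 30 min at RT, read luminescence, and fit a Hill curve for AC50.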

Test [15] is described as follows: Cell Viability - LYMP2-024 (AID 988).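 Note: plate controls were DMSO only for no effect and 92 µM tetraoctylammonium bromide for full effect; nearly all actives have a fitted effect of over 60% in size.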 Particulars: LYMP2-024 lymphoblastoid cell viability; series mostly up to 92.2 µM. The method in brief: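 qHTS cytotoxicity, human lymphoblastoid line, complete medium; 24 h cpd treatment, 37 C; CellTiter-Glo ATP luminescence readout; tetraoctylammonium bromide positive control; AC50 via Hill fit.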
The nature of test [16]: Cell Viability - LYMP2-026 (AID 989). Note: % is set by controls: 0 for no effect and ±100 for the full control effect; nearly all actives have a fitted effect of over 50% in size. Particulars: LYMP2-026 lymphoblastoid cell viability, qHTS; series mostly up to 92.2 µM. The method in brief:
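Cells are seeded at 2500 per well and held 5 hr at 37 C. Compounds are added in concentration series for 24 hr, then CellTiter-Glo reagent is applied and luminescence read.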

Test [17] can be described thus: Cell Viability - LYMP1-002 - Assay at 40 hr (AID 994).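 Note: 0% = DMSO only and full inhibition = 92 µM tetraoctylammonium bromide; nearly all actives have a fitted effect of over 60% in size.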 Particulars: LYMP1-002 lymphoblastoid cell viability; series mostly up to 92.2 µM. A digest of the protocol:
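Cells are plated at 2500 per well and rested 5 hr at 37 C. Compounds are added and incubated 40 hr at 37 C. CellTiter-Glo reagent is added for 30 min at room temperature before luminescence is read.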

A short description of test [18]: qHTS assay for small molecule antagonists of retinoid X receptor alpha signaling (AID 588546; active = well fitted inhibition curve with a large enough effect in the signal ratio, with a control signal flat, not every such curve was filed as active; the % refers to the signal ratio;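 note: cells stimulated with 9-cis-retinoic acid as agonist; % is set by controls: 0 for no effect and ±100 for the full control effect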). Particulars: HEK293T RXRa-UAS-bla, beta-lactamase ratio, antagonist mode; measured here: W530 green channel, cytotoxicity proxy. The method in brief: (§1)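 Beta-lactamase reporter inhibition, read as CCF4 fluorescence ratio (ex 405, em 460/530 nm) after 2 h at RT. HEK293T UAS-bla cells, 2500/well, were stimulated with 9-cis-RA at 500 or 100 nM final alongside test compound for 18 h at 37 C.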

Test [19] has as its target Retinoic acid receptor RXR-alpha (Homo sapiens) (UniProt P19793). The description is as above. Particulars: HEK293T RXRa-UAS-bla, beta-lactamase ratio, antagonist mode. A digest of the protocol:
as §1

Test [20] is described as follows: qHTS assay for environmental chemicals that activate the Aryl hydrocarbon Receptor (AhR) signaling pathway (AID 651777). Note: % of control where 0% means no effect; nearly all actives have a fitted effect of over 15% in size. As to conditions: 1A2-DRE human hepatoma cells, luciferase, 24 h; activation: stronger effect = higher value. The method in brief: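 Induction of CYP1A2 transcription through AhR is detected by luciferase in 1A2-DRE hepatoma cells. Compounds or DMSO act for 24 hr at 37 C before a 30 min One-Glo step at room temperature.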

Sequence of Retinoic acid receptor RXR-alpha (Homo sapiens) (P19793 whole entry, looked up): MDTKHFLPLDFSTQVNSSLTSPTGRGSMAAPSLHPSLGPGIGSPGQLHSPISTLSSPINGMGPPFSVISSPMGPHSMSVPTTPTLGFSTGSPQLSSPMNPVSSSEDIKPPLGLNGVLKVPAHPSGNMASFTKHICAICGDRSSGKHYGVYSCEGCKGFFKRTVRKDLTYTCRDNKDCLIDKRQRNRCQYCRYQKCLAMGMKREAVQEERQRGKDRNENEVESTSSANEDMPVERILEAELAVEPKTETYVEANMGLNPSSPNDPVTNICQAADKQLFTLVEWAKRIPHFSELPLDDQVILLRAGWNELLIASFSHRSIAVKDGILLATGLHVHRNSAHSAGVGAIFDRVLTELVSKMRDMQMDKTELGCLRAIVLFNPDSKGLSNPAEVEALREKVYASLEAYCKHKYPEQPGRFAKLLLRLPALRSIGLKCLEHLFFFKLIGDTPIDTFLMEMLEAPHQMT

As for `c1ccc2ncccc2c1`, in [1], the Potency is > 92 µM (inactive). In addition, the Potency entry in [2], in [3], in [4], in test [5], in test [6] and in [7] was “inactive” in each case. For the same compound, the Potency entry in test [8], in test [9], in [10], in test [11], in test [12] and in [13] was “inactive” in each case. Besides, the Potency entry in [14], in [15], in test [16] and in test [17] was “inactive” each time. In addition, the max response in [18] was -0.528%; in [19], 0.834% (inactive). Besides, the activation in test [20] was -0.0283% (inactive).
`CN(C)c1ccc(Cc2ccc(N(C)C)cc2)cc1`: in [1], the Potency is > 92 µM (inactive). Moreover, the Potency result in test [2], in test [3], in [4], in test [5], in test [6] and in test [7] was “inactive” each time. Besides, the Potency result in test [8], in [9], in test [10], in [11], in [12] and in [13] was “inactive” each time. Also, the Potency entry in test [14], in test [15], in test [16] and in test [17] was “inactive” each time. For the same compound, the max response is 3.74% and -6.02% in [18]; 1.04% (inactive) and -36.9% (inactive) in test [19]. For the same compound, the activation in test [20] is 8.36% (inactive) and 2.98% (inactive).
Consider `COc1ccc([N+](=O)[O-])cc1N`, for which the Potency in [1] was > 92 µM (inactive). Moreover, the Potency entry in test [2], in [3], in test [4], in [5], in [6] and in [7] was “inactive” each time. Besides, the Potency entry in test [8], in test [9], in test [10], in test [11], in [12] and in test [13] was “inactive” in each case. The Potency result in test [14], in [15], in test [16] and in test [17] was “inactive” throughout. The max response in [18] was 0.433% and 4.58%; in test [19], 4.59% (inactive) and -0.147% (inactive). In addition, the activation in test [20] is 1.04% (inactive) and 4.76% (inactive).
For `O=[N+]([O-])c1cc(Cl)c(Cl)c(Cl)c1Cl`, the Potency in [1] was > 92 µM (inactive). In addition, the Potency result in test [2], in test [3], in [4], in test [5], in test [9] and in test [11] was “inactive” in each case. Moreover, the Potency result in [13], in test [16] and in test [17] was “inactive” throughout. Moreover, the max response in test [18] is 11.9%; in test [19], -21.8% (inactive). The activation in test [20] was -0.451% (inactive).
`CCCC(=O)OC(=O)CCC`: the Potency in test [1] was > 92 µM (inactive). The Potency result in [2], in [3], in test [4], in test [5], in test [6] and in test [7] was “inactive” throughout. The Potency entry in test [8], in [9], in test [10], in test [11], in test [12] and in [13] was “inactive” throughout. Further, the Potency result in [14], in [15], in test [16] and in test [17] was “inactive” each time. Also, the max response in test [18] is -8.03% and -4.72%; in [19], 2.23% (inactive) and 15.8% (inactive). In addition, the activation in test [20] was 0.206% (inactive) and -0.322% (inactive).
On to `C1CCCNCC1`, for which the Potency in test [1] was > 92 µM (inactive). The Potency entry in [2], in test [3], in test [4], in test [5], in [6] and in test [7] was “inactive” throughout. In addition, the Potency result in [8], in [9], in test [10], in test [11], in test [12] and in [13] was “inactive” throughout. For the same compound, the Potency result in test [14], in test [15], in [16] and in [17] was “inactive” throughout. In addition, the max response is -4.82% in [18] and 5.08% (inactive) in test [19]. Also, the activation in [20] is 0.178% (inactive).
